Here are results for 40 molecules from PubChem BioAssay (Tox21).

Results filed as inconclusive are left out. Entries that show only a call come without a potency. Active and inactive are the calls of the source. Calls come from the whole dose curve; as a rule, active = well fitted cell-killing curve with a large enough effect in the repeat runs; inconclusive = weak or mixed curves, or effect the other way; inactive = flat fitted curve, though single readings scatter.
Potency is the fitted concentration of half-maximal effect.

This experiment can be described thus: qHTS RealTime-Glo MT Cell Viability Assay in HepG2 cells - 0 hour (AID 1224889). Note: nearly all actives have a fitted effect of over 50% in size. As to conditions: RealTime-Glo luminescence; series mostly up to 76.8 µM. From the text: U.S. Tox21 Program National Center for Advancing Translational Sciences [NCATS] NIH Chemical Genomics Center [NCGC] U.S. Environmental Protection Agency [EPA] National Institutes of Environmental Health Sciences [NIEHS] National Toxicology Program [NTP] U.S. Food and Drug Administration [FDA] Tox21 Assay Overview: Measure of cell viability is critical in the cell-base assay. Analysis of cell viability is necessary for the characterization of cell responses to cytotoxic drugs and environmental stress. A RealTime-Glo MT Cell Viability Assay to monitor cell viability in real time of continues cell culture during 40 hours of compound treatment was used to screen Tox21 10K library compounds in HepG2 cells. The RealTime-Glo MT Cell Viability Assay is a nonlytic, homogeneous, bioluminescent method to measure cell viability in real time using a simple, plate-based method. The assay involves adding NanoLuc luciferase and a cell-permeant prosubstrate to cells in culture. Viable cells reduce the proprietary prosubstrate to generate a substrate for NanoLuc luciferase. This substrate diffuses from cells into the surrounding culture medium, where it is rapidly used by the NanoLuc Enzyme to produce a luminescent signal. The signal correlates with the number of viable cells, making the assay well suited for cytotoxicity studies.
Tox21 Assay Protocol Summary: The mixture of HepG2 cell suspension and reagents were dispensed at 600cells/6 ul/well in 1536-well tissue culture treated black solid bottom plates using a Multidrop dispenser. After the assay plates were incubated at a 37 C/5% CO2 incubator for 5 hours, 23 nL of compounds dissolved in DMSO, positive and negative controls was transferred to the assay plate by a pintool work station. The plates were incubated at 37 C for 40 hours. The luminescence intensity were measured at 0h, 8h, 16h, 24h, 32h and 40h time points using ViewLux plate reader during compound treatment.
Background: In qHTS, concentration-response curves come from the screen itself.
As to `CCOC(=O)CC(C)=O`, the Potency result is “inactive”. With `CC(C)NCCCC1(C(N)=O)c2ccccc2-c2ccccc21`, the Potency entry is “inactive”.

Consider `CC[N+](C)(C)c1cccc(O)c1`, for which the Potency entry was “inactive”. Turning to `NC(=O)c1cn(Cc2c(F)cccc2F)nn1`, the Potency result is “inactive”. With `CCCC(=O)O[C@]1(C(=O)CO)CC[C@H]2[C@@H]3CCC4=CC(=O)CC[C@]4(C)[C@H]3[C@@H](O)C[C@@]21C`, the Potency was 2130 nM (active).

For `CN(C(=O)c1c(O)c2ccccc2n(C)c1=O)c1ccccc1`, the Potency result is “inactive”. On the same count and under the same terms, the result for `CCC(=O)OC(C)c1ccccc1` (stereo not given) reads “inactive”; that for `CCOC(=O)CCC(C)=O`, “inactive”.

As for `CCCCCSCCCCC`, the Potency entry was “inactive”. Take `COc1cc(C(=O)N2CCCCCCC2)cc(OC)c1OC`: the Potency result is “inactive”. The same measure, in the same setting: the result for `O=C(c1ccccc1)C1CCCCC1` reads “inactive”. Consider `O=C1CCCN1C1CCCCC1`, for which the Potency entry is “inactive”.

As for `O=C1CCCC(=O)C1`, the Potency entry was “inactive”. As to `CC(C)NC(=O)NC(C)C`, the Potency entry was “inactive”. Turning to `COC(=O)NN`, the Potency result was “inactive”. Consider `CCN1CCC[C@H]1CNC(=O)c1c(O)c(Cl)cc(Cl)c1OC`, for which the Potency result is “inactive”. As for `O=Cc1cccc([N+](=O)[O-])c1`, the Potency entry is “inactive”.

As to `CC(=O)OCC(CCn1cnc2cnc(N)nc21)COC(C)=O`, the Potency entry is “inactive”.

On to `CC1(C)CO[C@@H](CC(=O)O)CN1`, for which the Potency result was “inactive”. As to `Nc1c2c(nc3ccccc13)CCCC2O` (stereo not given), the Potency entry was “inactive”. On to `Cc1sccc1Br`, for which the Potency entry is “inactive”.

Take `Cn1cc(S(C)=O)c(=O)c2ccc(F)cc21` (stereo not given): the Potency entry is “inactive”.

With `CCC(C)S` (stereo not given), the activity change, negative = cytotoxicity was 5.41% [at 2.72 µM] (inactive).

As to `O=c1cc(-c2ccccc2)oc2ccccc12`, the Potency entry was “inactive”. For `CC(NC(CCc1ccccc1)C(=O)O)C(=O)N1C(=O)N(C)CC1C(=O)O` (stereo not given), the Potency entry was “inactive”. `C1CN(CCOCCN2CCOCC2)CCO1`: the Potency entry is “inactive”.

As to `CCOC(=O)c1cccc(N)c1`, the Potency result is “inactive”. `N#Cc1ccc(C2CCCc3cncn32)cc1` (stereo not given): the Potency entry was “inactive”.

As for `C[C@@H]1CCN(C(=O)[C@H](CCCN=C(N)N)NS(=O)(=O)c2cccc3c2NC[C@H](C)C3)[C@@H](C(=O)O)C1`, the Potency result is “inactive”. In the case of `CCOC(=O)c1ccc(C)cc1`, the Potency result is “inactive”.

Take `Cc1ccc(Cl)cc1Cl`: the Potency entry is “inactive”. Regarding `CCS(=O)(=O)c1ccc(OC)c(C(=O)OC)c1`, the Potency result was “inactive”. With `CC(C)(C)c1ccc(O)c(O)c1`, the Potency entry was “inactive”. As to `CC(C)(C)c1nnc(NS(=O)(=O)c2ccccc2)s1`, the Potency result was “inactive”. For the molecule `CN1C(=O)N(C)C(O)C1O` (stereo not given), the Potency entry was “inactive”.

As for `OC1CCCCC1c1ccccc1` (stereo not given), the Potency entry was “inactive”. For `CS(=O)(=O)O`, the Potency entry is “inactive”.

On to `CC/C=C\CC/C=C/C(OCC)OCC`, for which the Potency result was “inactive”. On to `FC1(F)C(F)(F)C(F)(F)C2(F)C(F)(F)C(F)(F)C(F)(F)C(F)(F)C2(F)C1(F)F` (stereo not given), for which the Potency entry was “inactive”. `COC(=O)CCSCCC(=O)OC`: the Potency entry is “inactive”.
